# Pf Dd2 inh = Plasmodium falciparum Dd2 growth inhibition; actives 4.3% (n = 120,000); P. falciparum Dd2 growth, SYBR Green, 72 h; Potency, µM (titrated, usually from 28.9 µM), inactives show at the top dose activity, negative = inhibition, most hits filed as inhibitors; active = well fitted inhibition curve with a large enough effect;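 also: plate controls were DMSO vehicle for no effect and reference drug for full effect; nearly all actives have a fitted effect of over 65% in size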
#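 Infected erythrocytes (Dd2, 0.3% parasitemia, 2.5% hematocrit final) are added to compound in RPMI-1640/Albumax II medium, grown 72 h at 37C in low oxygen, then lysed with saponin/Triton-X containing SYBR Green and read by fluorescence.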
# An asterisk follows results filed as active; i = inactive; [ ] = remark or other dose. Only a selection was taken, and hits are over-represented in it overall. Potency is read from the fitted curve at half-maximal effect.
SMILES,Pf Dd2 inh
O=C(c1ccc2c(c1)N(Cc1ccc(Cl)cc1)C(=O)c1ccccc1S2(=O)=O)N1CCc2ccccc21,i
CC(C)=CC(=O)N1CC[C@H](NC(=O)NC2CCCCC2)[C@H]1C(=O)N[C@H](Cc1c[nH]c2ccccc12)C(N)=O,10%
COc1ccc(-c2[nH]c3ccccc3c2SCCNC(=O)c2ccc(S(=O)(=O)N(C)C)cc2)cc1,7.9µM*
Cc1cnc(C(=O)NCCc2ncc(C)n2C2CC2)cn1,i
COc1ccccc1OC1(C(=O)O)CCN(Cc2ccccc2F)CC1,4%
O=C(CC1CCOC2(CCN(S(=O)(=O)c3ccccc3)CC2)C1)NC1CC1 (stereo not drawn),-23%
O=C(Cn1cccc1-c1nc(-c2ccccc2)no1)NCc1ccc(F)cc1Cl,i
CCn1nccc1C(=O)NCCc1ncc(C)n1C1CC1,-3%
COc1ccc([C@H]2C[C@@H](O)[C@@H](O)[C@@H]2NCc2cn(C)c3ccccc23)cc1,8.9µM*
CCOc1ccccc1CN1CCC2(CCN(C(=O)NC3CCCC3)CC2)Oc2ccccc21,-4%
COc1ccc(Cl)cc1C(=O)Nc1ccc(-c2nnc3n2CCCCC3)cc1,4%
O=C(N[C@@H]1CCN(C(=O)c2n[nH]c3ccccc23)C[C@H]1O)c1cccnc1,-11%
CC(C)n1cc(CN2CCCCCNC(=O)[C@@H]3CCC[C@@H]32)c2ccccc21,i
Cc1cnc(CCNC(=O)C2(c3ccccc3)CC2)n1C1CCCCCC1,2.2µM*
COc1ccccc1-c1nc2c(c(SCC(=O)Nc3c(C)cc(C)cc3C)n1)Cc1c(CO)cnc(C)c1O2,-16%
CC(C)CC(O)C(=O)N1CCC(n2nccc2NC(=O)c2ccccc2)CC1 (stereo not drawn),-2%
CCC(=O)N1CCC(Cc2noc(C3CCOCC3)n2)C1 (stereo not drawn),109%
CCOc1ccc(CCNC(=O)CCc2c(C)nc3c(c(C)nn3-c3ccccc3)c2C)cc1OCC,7.9µM*
Cn1c(C(=O)N[C@@H]2COCC[C@H]2Oc2ccc(C#N)cc2)cc(=O)n(C)c1=O,-1%
CCc1noc(-c2cn(C3CCN(C(=O)c4ccc(C#N)cc4)CC3)nn2)n1,-8%
O=C1Nc2ccccc2CC12CCCN(Cc1ccc(C(F)(F)F)cc1)C2 (stereo not drawn),-5%
COCCOC1CCN(S(=O)(=O)c2cn(C)cn2)CC1,48%
COc1ccc(-c2cc(N3CCC(NC(=O)c4ccc(C)cc4)C3)n[nH]2)cc1 (stereo not drawn),11µM*
COc1cc2nc(NCc3ccc(C)cc3)n3nc(-c4ccccc4)nc3c2cc1OC,0.1µM*
COCc1nc(C2CCN(C(=O)c3cccn3C)C2)no1 (stereo not drawn),-10%
SMILES,Pf Dd2 inh
Cc1cc(C)nc(N2CC3CCC(C2)N3CC(F)(F)F)c1,i
CCOCc1nc(C2CCCN(C(=O)c3ccc(OC)cc3OC)C2)no1 (stereo not drawn),i
COCCOc1ccc2c(n1)CCN(C(=O)c1sccc1C)C2,i
O=C1NC2(CCN(C(=O)Cc3ccccc3)C2)Oc2ccccc21 (stereo not drawn),i
COc1ccccc1CNC[C@H]1O[C@@H]2C[C@@H](CC(=O)N3CCOCC3)O[C@@H]2[C@@H]1O,21%[44.1 µM]
O=C1Nc2ccccc2CC12CCN(Cc1ccsc1)CC2,11µM*
O=C(NC1CCCC1)c1ccc2c(c1)N(S(=O)(=O)c1ccccc1)CC2,i
CCCN1CCN(c2cc3c(cc2F)c(=O)c(S(=O)(=O)c2ccc(Cl)cc2)cn3C)CC1,10µM*
Cc1nc(C)c(C(=O)NCC23CCC=C2N(CC2CC2)C(=O)CC3)s1 (stereo not drawn),-11%
O=C(Cc1ccc(Cl)cc1)N1CCC(n2cc(-c3nc(-c4ccccc4)no3)nn2)C1 (stereo not drawn),-16%
O=C(CCN1CCCCO1)N1CCc2onc(-c3ccc(F)c(F)c3)c2C1,-19%
COc1cccc(N2C(=O)NC(=NC3CCCCC3)C23CCN(C(=O)c2ccccc2F)C3)c1 (stereo not drawn),-15%
Cn1cc(CN2CCOC[C@H]2c2ncc(C(C)(C)C)[nH]2)c2ccccc21,10µM*
C=CCc1cc(-c2c(-c3ccccc3)ncn2CCCO)cc(OC)c1O,i
O=C(C[C@@H]1CCNC[C@@H]1Cc1cc(-c2ccccc2)on1)NC1CCCCC1,i
COc1ccc(-c2ccnc3ncnn23)c(F)c1,2%
CC(=O)Nc1cc(-c2cc(C(=O)NCc3cccnc3)c3c(c2)N(C)CCO3)ccn1,-17%[44.1 µM]
CCOC(=O)c1cnc2c(C)c(Cl)ccc2c1Nc1ccc(C)cc1C,-23%
O=C(NCc1ccccc1)NC[C@H]1Cn2c(-c3ccc(Cl)cc3)cnc2CO1,2.8µM*
O=C(Nc1ccccc1)[C@@H]1C[C@@H](c2ccc(F)cc2)N([S+](=O)([O-])c2cccnc2)C1,10%[44.1 µM]
O=C(O)CCC(=O)N1Cc2ccccc2CC2(CCCN(Cc3cccnc3)C2)C1 (stereo not drawn),8%
Cc1ccc(C)c(NC(=O)c2nc(S(C)(=O)=O)ncc2N(Cc2ccc(C(C)(C)C)cc2)Cc2ccco2)c1,2.5µM*
COc1ccc(-n2c(SCC(=O)N3CCCc4ccccc43)nc3c([nH]c4ccccc43)c2=O)cc1,12%
COc1ccc(OCc2ccc(-c3nc(C#N)c(N4CCCCC4)o3)o2)cc1,9%
CCN(CC)c1cc(CCC(=O)N2CCN(c3ccc(Cl)cc3)CC2)ccn1,8.9µM*
SMILES,Pf Dd2 inh
CN1CCC(C(=O)N2Cc3ccccc3CC3(CCN(C)C3)C2)CC1 (stereo not drawn),14%
CCC(=O)N(C1CCOCC1)C1CCN(Cc2ccc(C(F)(F)F)cc2)CC1,-24%
Cc1ccc(NC(=O)C2CCN(c3nnc(C)c4c(C)n(-c5ccccc5)nc34)CC2)c(Cl)c1,41%
Cc1cc(CNC(=O)c2cc(-c3ccccc3)cc3c2OCCN3C)no1,i
O=C(Cc1ccc(N(Cc2ccc(F)cc2)C(=O)c2ccco2)cc1)N1CCOCC1,i
Cc1cnc(C2CC2)n1CCNC(=O)C(C)C,5%
COc1ccc(-c2noc([C@@H]3CCCN3C(=O)c3ccncc3)n2)cc1OC,80%
CN1CCN(c2nc3c(c(=O)[nH]2)CCN(Cc2ccc(F)cc2Cl)CC3)CC1,8%[5.79 µM]
Cc1ccsc1C(=O)NCC1(C)CCOCC1,25%
COc1cccc(NC(=O)Cn2cc(C(=O)c3ccc(C)cc3)c(=O)c3cc(OC)ccc32)c1,-19%
CCOC(=O)c1ccc(NC(=O)CC2Nc3ccccc3NC2=O)cc1 (stereo not drawn),13µM*
CS(=O)(=O)c1ccc(CN2CCOC[C@H]2c2ncc(-c3ccc(Cl)s3)[nH]2)cc1,i
Cc1cccc(/C=C/c2onc(C)c2S(=O)(=O)N2CCC(C(=O)N3CCC(C)CC3)CC2)c1,57%
CC(C)C(=O)N1CCC2(COc3ncccc3S(=O)(=O)N2)C1 (stereo not drawn),3%
O=C(Nc1nc2c(s1)CCC2)C1CC(=O)N(c2n[nH]c3cc(Br)ccc23)C1 (stereo not drawn),-11%
CC1=C(C(=O)Nc2ccc(C)cc2C)C(c2cccn2C)n2ncnc2N1 (stereo not drawn),10%
O=C1OC[C@@H]2CCN(C3CCC3)Cc3ccc(F)cc3N12,i
COc1ccc(C2Cn3nnc(C(=O)N4CCC(C(=O)NCc5ccccc5)CC4)c3CO2)cc1 (stereo not drawn),5%
Cc1ccc(C#N)c(N2CCCC(c3n[nH]c(=O)n3-c3ccccc3)C2)n1 (stereo not drawn),-13%
N#Cc1ccc(C(=O)N2C[C@@H](Oc3ccccc3)C[C@H]2C(=O)N2CCCC2)cc1,16%
O=C1NCc2ccccc2CC12CCCN(Cc1c(F)cccc1Cl)C2 (stereo not drawn),-20%
COc1ccc(-n2nc(C)c([C@@H]3C=C[C@@H](NCc4ccc(N(C)C)cc4)C3)c2C)cc1,1.6µM*
CCCc1cc(C(=O)N2CC(=O)N(CC(C)C)CC(OCc3ccccc3F)C2)n(C)n1 (stereo not drawn),-5%

# Source: PubChem BioAssay
